Source: PubChem BioAssay (NCATS)
Where “and” joins values, the source holds several entries; their conditions need not be identical. Equal values may be shown once. Records with an inconclusive call do not appear. Calls of active or inactive are those of the source. Unless noted, calls follow the shape of the dose curve; as a rule, active = well fitted curve in the direction sought with a large enough effect; inconclusive = small, poorly fitted or top-dose-only effect, or another doubt; inactive = no such curve, though single readings can be large; an effect the other way counts as inactive or inconclusive.

Legend:
[1] = biological target: Cytochrome P450 2C19 (Homo sapiens) (UniProt P33261); test: qHTS Assay for Inhibitors and Substrates of Cytochrome P450 2C19 (AID 899); also: nearly all actives have a fitted effect of over 60% in size; also: potency is read from the fitted curve at half-maximal effect
Cytochrome P450 2C19 (Homo sapiens), sequence (P33261 whole entry, looked up): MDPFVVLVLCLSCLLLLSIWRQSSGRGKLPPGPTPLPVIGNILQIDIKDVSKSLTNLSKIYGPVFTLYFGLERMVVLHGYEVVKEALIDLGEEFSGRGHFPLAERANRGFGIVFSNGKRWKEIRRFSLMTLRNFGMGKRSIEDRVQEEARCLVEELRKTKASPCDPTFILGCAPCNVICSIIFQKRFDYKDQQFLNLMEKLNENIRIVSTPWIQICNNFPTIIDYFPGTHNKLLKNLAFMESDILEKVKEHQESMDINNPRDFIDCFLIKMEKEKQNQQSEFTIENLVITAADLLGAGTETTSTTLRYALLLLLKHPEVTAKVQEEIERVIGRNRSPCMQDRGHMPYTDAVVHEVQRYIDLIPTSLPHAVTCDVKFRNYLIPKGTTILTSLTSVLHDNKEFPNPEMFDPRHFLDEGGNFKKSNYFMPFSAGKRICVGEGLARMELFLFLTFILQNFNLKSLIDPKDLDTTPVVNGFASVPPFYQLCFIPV
In short: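 Human CYP2C19 (5nM) with Luciferin-H EGE at 10uM (its KM) in 50mM KPO4 was preincubated with compound for 10 min at 37C. NADPH regeneration started a 60 min 37C reaction. Luciferin was read by luminescence, normalized to 57uM ketoconazole.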

[2] = biological target: ATP-dependent 6-phosphofructokinase (Trypanosoma brucei brucei) (UniProt O15648); test: qHTS Assay to Find Inhibitors of T. brucei phosphofructokinase: hit validation (AID 492961);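 also: luminescence reports ADP formed as PFK phosphorylates fructose-6-phosphate with ATP; % is scaled to controls: 0 for no effect and ±100 for the full control effect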
ATP-dependent 6-phosphofructokinase (Trypanosoma brucei brucei), sequence (O15648 whole entry, looked up): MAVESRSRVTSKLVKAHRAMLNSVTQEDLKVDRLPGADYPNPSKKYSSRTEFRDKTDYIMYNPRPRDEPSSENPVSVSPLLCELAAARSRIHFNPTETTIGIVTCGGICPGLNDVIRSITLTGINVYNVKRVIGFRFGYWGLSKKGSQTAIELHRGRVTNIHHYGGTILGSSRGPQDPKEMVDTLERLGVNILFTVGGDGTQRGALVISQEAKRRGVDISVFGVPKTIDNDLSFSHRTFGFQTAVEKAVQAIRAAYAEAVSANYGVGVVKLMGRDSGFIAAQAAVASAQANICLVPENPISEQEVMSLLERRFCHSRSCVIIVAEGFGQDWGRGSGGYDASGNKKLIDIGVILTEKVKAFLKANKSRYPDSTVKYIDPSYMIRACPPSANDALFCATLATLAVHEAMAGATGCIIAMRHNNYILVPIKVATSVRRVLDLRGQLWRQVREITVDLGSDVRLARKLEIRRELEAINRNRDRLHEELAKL
In short: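 PFK 1.25 nM, F6P 0.5 mM, ATP 0.1 mM, MgCl2 5 mM, 0.1 M TEA pH 8.0, Tween20 0.01%, BSA 0.1%; 45 min RT. ADP-Glo two-step detection, luminescence. qHTS titration; curve fitting with curve-class categorization.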

[3] = biological target: Luciferin 4-monooxygenase (Photinus pyralis) (UniProt P08659); test: Biochemical firefly luciferase enzyme assay for NPC (AID 624030);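 also: purified P. pyralis luciferase at 10 nM with luciferin and ATP substrate; 0% = DMSO and -100% = full luciferase inhibition by PTC124 control; nearly all actives have a fitted effect of over 70% in size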
Luciferin 4-monooxygenase (Photinus pyralis), sequence (P08659 whole entry, looked up): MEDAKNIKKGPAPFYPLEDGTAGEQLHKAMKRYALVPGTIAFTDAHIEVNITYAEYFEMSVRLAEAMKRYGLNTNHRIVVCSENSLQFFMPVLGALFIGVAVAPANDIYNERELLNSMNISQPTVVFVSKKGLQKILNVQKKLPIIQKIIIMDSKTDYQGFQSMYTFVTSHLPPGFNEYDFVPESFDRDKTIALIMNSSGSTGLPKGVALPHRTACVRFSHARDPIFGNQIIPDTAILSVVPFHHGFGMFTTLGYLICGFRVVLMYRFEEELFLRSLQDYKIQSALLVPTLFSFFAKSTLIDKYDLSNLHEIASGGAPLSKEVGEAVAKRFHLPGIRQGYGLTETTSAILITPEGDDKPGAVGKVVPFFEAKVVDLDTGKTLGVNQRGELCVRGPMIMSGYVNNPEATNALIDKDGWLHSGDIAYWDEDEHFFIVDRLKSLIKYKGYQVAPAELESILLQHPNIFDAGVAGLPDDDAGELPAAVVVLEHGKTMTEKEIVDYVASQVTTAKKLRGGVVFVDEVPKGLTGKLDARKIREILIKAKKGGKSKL
In short: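 Counter-screen for direct inhibition of the luciferase enzyme by approved-drug library compounds, run at 10 nM enzyme in 50 mM Tris acetate (final). Luminescence was read within 5 min of enzyme-buffer addition and normalized to PTC124 versus DMSO (0%).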

[4] = S16 Schwann cell viability assay (CellTiter-Glo assay) (AID 624031);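 also: cellular ATP luminescence as a viability measure; plate controls were DMSO-treated cells for no effect and cell-free wells for full effect; nearly all actives have a fitted effect of over 70% in size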
In short: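 CellTiter-Glo ATP luminescence counter-screen in untransfected S16 rat Schwann cells, 24h compound exposure at 37 degree Celsius after overnight seeding (500-750 cells/well); response scaled between cell-free wells and DMSO (0% activity), curves classed by r2 and magnitude.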

[5] = S16 Schwann cell PMP22 intronic element firefly luciferase assay (AID 624032);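 also: plate controls were DMSO for no effect and PTC124 positive control mean for full effect; nearly all actives have a fitted effect of over 30% in size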
In short: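 Rat S16 Schwann cells stably carrying a PMP22 intronic element-driven Fluc reporter were seeded overnight, then exposed to compounds for 24 h at 37 °C. Luminescence was normalized to PTC124 (positive control) and DMSO (0% activity).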

AS120 = test: qHTS profiling for inhibitors of Plasmodium falciparum proliferation (AID 504749); also: nearly all actives have a fitted effect of over 60% in size; also: potency is read from the fitted curve at half-maximal effect; details: P. falciparum in erythrocytes, SYBR Green DNA, 72 h; series mostly up to 28.7 µM
In short: (§1)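 Quantitative HTS: compounds pinned into medium, infected erythrocytes added (0.3% parasitemia, 2.5% hematocrit), 72 h culture at 37 C under 5% CO2. Saponin/Triton lysis with SYBR Green I, overnight RT, then fluorescence read.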

CP191 = test: as above; details: P. falciparum in erythrocytes, SYBR Green DNA, 72 h; series mostly up to 12.8 µM
In short: as §1

CP247 = test: as above; details: P. falciparum in erythrocytes, SYBR Green DNA, 72 h; series mostly up to 12.8 µM
In short: as §1

CP250 = test: as above; details: P. falciparum in erythrocytes, SYBR Green DNA, 72 h; series mostly up to 12.8 µM
In short: as §1

CP265 = test: as above; details: P. falciparum in erythrocytes, SYBR Green DNA, 72 h; series mostly up to 12.8 µM
In short: as §1

Dd2 = test: as above; details: P. falciparum in erythrocytes, SYBR Green DNA, 72 h; series mostly up to 12.8 µM
In short: as §1

FAB9 = test: as above; details: P. falciparum in erythrocytes, SYBR Green DNA, 72 h; series mostly up to 12.8 µM
In short: as §1

N140 = test: as above; details: P. falciparum in erythrocytes, SYBR Green DNA, 72 h; series mostly up to 12.8 µM
In short: as §1

PC15 = test: as above; details: P. falciparum in erythrocytes, SYBR Green DNA, 72 h; series mostly up to 12.8 µM
In short: as §1

PC49 = test: as above; details: P. falciparum in erythrocytes, SYBR Green DNA, 72 h; series mostly up to 12.8 µM
In short: as §1

[6] = biological target: Cytochrome P450 2C9 (Homo sapiens) (UniProt P11712); test: qHTS Assay for Inhibitors and Substrates of Cytochrome P450 2C9 (AID 883); also: nearly all actives have a fitted effect of over 60% in size; also: potency is read from the fitted curve at half-maximal effect; as to activity change, negative = inhibition: % is scaled to controls: 0 for no effect and ±100 for the full control effect
Cytochrome P450 2C9 (Homo sapiens), sequence (P11712 whole entry, looked up): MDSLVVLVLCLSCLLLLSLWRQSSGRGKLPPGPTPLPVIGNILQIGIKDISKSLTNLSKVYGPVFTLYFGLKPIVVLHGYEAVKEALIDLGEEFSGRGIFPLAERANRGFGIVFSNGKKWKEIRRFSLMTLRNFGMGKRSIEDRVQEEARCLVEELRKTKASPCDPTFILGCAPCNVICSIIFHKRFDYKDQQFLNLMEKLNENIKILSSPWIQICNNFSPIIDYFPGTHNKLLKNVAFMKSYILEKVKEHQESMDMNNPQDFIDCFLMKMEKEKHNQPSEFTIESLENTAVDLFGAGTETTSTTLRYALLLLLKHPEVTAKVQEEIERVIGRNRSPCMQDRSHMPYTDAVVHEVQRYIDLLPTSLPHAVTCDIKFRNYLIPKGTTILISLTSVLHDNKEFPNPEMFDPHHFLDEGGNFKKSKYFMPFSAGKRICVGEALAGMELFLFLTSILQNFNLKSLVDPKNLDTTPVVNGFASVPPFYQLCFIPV
In short: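 Human CYP2C9 (10nM) hydroxylated Luciferin-H (100uM, at its KM) to luciferin in 25mM KPO4. Compound was preincubated 10 min at 37C, then NADPH regeneration started a 60 min reaction at 37C. Luminescence was read after detection reagent, normalized to 57uM sulphaphenazole.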

[7] = biological target: Cytochrome P450 2D6 (Homo sapiens) (UniProt P10635); test: qHTS Assay for Inhibitors and Substrates of Cytochrome P450 2D6 (AID 891); also: nearly all actives have a fitted effect of over 60% in size; also: potency is read from the fitted curve at half-maximal effect;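 as to activity change, negative = inhibition: luciferin methyl ether substrate demethylated by CYP2D6 with NADPH regeneration; % is scaled to controls: 0 for no effect and ±100 for the full control effect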
Cytochrome P450 2D6 (Homo sapiens), sequence (P10635 whole entry, looked up): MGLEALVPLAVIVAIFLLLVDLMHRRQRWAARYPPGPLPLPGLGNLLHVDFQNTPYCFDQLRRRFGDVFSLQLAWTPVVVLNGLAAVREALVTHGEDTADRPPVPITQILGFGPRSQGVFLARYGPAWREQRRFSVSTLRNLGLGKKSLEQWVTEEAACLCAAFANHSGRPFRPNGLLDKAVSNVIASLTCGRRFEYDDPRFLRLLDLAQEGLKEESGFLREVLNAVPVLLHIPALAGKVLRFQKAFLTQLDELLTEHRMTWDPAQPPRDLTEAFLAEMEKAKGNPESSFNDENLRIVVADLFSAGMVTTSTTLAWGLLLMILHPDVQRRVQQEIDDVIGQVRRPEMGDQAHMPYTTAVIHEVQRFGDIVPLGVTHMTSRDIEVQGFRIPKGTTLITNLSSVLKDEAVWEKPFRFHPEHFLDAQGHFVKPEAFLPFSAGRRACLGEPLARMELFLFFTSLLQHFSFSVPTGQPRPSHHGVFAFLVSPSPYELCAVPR
In short: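 Luminescent read-out of luciferin formed by 5 nM human CYP2D6 demethylating 30 uM Luciferin-ME EGE (Km level) over 60 min at room temperature after NADPH regeneration addition. Data normalized to full inhibition by 1.43 uM quinidine.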

[8] = qHTS Assay for Identification of Small Molecule Agonists for Thrombopoietin (TPO) Signaling Pathway (AID 917); also: % is scaled to controls: 0 for no effect and ±100 for the full control effect
In short: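 Luciferase reporter (Glycoprotein IIb promoter) in IL-3-deprived Ba/F3 cells carrying human TPO receptor; compounds co-added with 26 pM TPO, incubated 24 h, 37 C. Steadylite luminescence measured after 10 min.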

[9] = biological target: Pyruvate kinase PKM (Homo sapiens) (UniProt P14618); test: qHTS Assay for Activators of Human Muscle Pyruvate Kinase (AID 954; active = well fitted curve in the direction sought with a large enough effect, not every such curve was filed as active;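 also: 0% = uninhibited enzyme and -100% = no enzyme or full thiadiazolimine inhibition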)
Pyruvate kinase PKM (Homo sapiens), sequence (P14618 whole entry, looked up): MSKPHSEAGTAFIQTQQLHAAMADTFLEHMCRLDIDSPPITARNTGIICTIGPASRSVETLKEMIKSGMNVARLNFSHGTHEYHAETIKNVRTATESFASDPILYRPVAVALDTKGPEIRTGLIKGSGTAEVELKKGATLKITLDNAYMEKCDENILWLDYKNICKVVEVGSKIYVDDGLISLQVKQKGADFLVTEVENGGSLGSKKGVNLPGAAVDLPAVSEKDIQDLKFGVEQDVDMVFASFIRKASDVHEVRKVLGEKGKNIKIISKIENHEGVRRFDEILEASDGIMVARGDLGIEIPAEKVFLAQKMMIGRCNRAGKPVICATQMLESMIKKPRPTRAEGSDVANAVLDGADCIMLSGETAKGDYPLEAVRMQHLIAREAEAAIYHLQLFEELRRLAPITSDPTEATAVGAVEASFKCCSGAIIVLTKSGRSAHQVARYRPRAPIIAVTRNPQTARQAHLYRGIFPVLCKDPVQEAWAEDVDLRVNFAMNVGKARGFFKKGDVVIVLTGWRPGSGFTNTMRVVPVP
In short: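 PKM2, human, >95% pure, 0.1 nM; PEP 0.5 mM (Km), ADP 0.1 mM; 50 mM imidazole pH 7.2, 50 mM KCl, 0.01% Tween 20, 0.05% BSA; 1 h RT; luciferase luminescence readout.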

[10] = biological target: Muscarinic acetylcholine receptor M1 (Rattus norvegicus) (UniProt P08482); test: qHTS Assay for Antagonists of Acetylcholine Muscarinic M1 Receptor: Measurement of IP-One Response (AID 944); also: nearly all actives have a fitted effect of over 75% in size
Muscarinic acetylcholine receptor M1 (Rattus norvegicus), sequence (P08482 whole entry, looked up): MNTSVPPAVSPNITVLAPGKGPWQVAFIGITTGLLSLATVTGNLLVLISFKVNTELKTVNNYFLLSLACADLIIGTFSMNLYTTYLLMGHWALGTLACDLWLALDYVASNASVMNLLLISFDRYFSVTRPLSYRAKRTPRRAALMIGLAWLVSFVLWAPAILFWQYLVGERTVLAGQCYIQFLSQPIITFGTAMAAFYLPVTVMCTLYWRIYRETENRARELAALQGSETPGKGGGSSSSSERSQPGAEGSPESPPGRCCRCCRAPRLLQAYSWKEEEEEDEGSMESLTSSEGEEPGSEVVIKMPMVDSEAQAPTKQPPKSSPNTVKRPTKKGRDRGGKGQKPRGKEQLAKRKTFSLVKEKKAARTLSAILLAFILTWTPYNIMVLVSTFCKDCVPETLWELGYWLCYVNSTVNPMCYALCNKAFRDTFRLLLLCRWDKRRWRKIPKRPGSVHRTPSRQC
In short: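 IP1 accumulation measured via TR-FRET between d2-IP1 and Eu-cryptate anti-IP1 antibody after carbachol (200 nM, EC80) stimulation for 30 min; rat M1-transfected CHO cells received compound 10 min before agonist.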

Cc1cccc(CNc2nc(-c3ccoc3)nc3ccccc23)c1
active: Potency [1] 7.94 µM

CN1CCCC[C@@H]1CCN1c2ccccc2Sc2ccc(S(C)=O)cc21 (some centres undefined)
inactive: outcome [2] | outcome [3] | Potency [4] | Potency [5] | Potency (AS120) | Potency (CP191) | Potency (CP247) | Potency (CP250) | Potency (CP265) | Potency (Dd2) | Potency (FAB9) | Potency (N140) | Potency (PC15) | Potency (PC49)

COc1ccccc1-c1ccc2ncnc(N(C)C)c2c1
active: Potency [1] 0.501 µM

Cc1cccc(CNc2nc(-c3cccc(NS(C)(=O)=O)c3)nc3ccccc23)c1
active: Potency [1] 2.51 µM

Cc1ccccc1-c1nc(-n2ccnc2)c2ccccc2n1
active: Potency [1] 5.01 µM

COc1ccc2[nH]cc(CCNc3cc(-c4ccoc4)ncn3)c2c1
active: Potency [1] 5.01 µM

N#CCCn1c(=O)cnc2cnc(N3CCNCC3)nc21
inactive: Potency [6]

COCC(=O)N1CCC2(CCN(Cc3ccncc3)CC2)CC1
active: Potency [6] 0.398 µM | Potency [7] 6.31 µM | Potency [1] 0.0251 µM

CNc1nc(-c2ccccc2OC)nc2ccccc12
inactive: Potency [1]

CN(C)C(=O)c1ccc(-c2nc(N(C)C)c3ccccc3n2)cc1
inactive: activity change, negative = inhibition [6] 29.4% [at 2.29 µM] | Potency [1]

COc1ccc2[nH]cc(CCNc3nc(-c4ccoc4)nc4ccccc34)c2c1
active: Potency [1] 1.58 µM

Cc1noc(C)c1C(=O)N1CCC[C@@]2(CCN(Cc3cc(C(F)(F)F)cc(C(F)(F)F)c3)C2)C1
inactive: Potency [1]

COc1ccccc1-c1nccc(NCc2cccc(C)c2)n1
active: Potency [7] 1.58 µM

O=c1cnc2cnc(N3CCOCC3)nc2n1C[C@H]1CCCO1
inactive: Potency [6]

N#CCCn1c(=O)c(-c2ccc(Cl)cc2)nc2cnc(Oc3cccc(Cl)c3)nc21
inactive: Potency [6]

CN(C)Cc1ccccc1-c1ccc2ncnc(N(C)Cc3ccco3)c2c1
active: Potency [7] 2 µM

COc1ccccc1CN1CCC2(CC1)CCN(S(=O)(=O)c1ccccc1)CC2
active: Potency [7] 0.158 µM

CS(=O)(=O)N1CCC[C@@]2(CCN(C(c3ccccc3)c3ccccc3)C2)C1
active: Potency [7] 3.98 µM

O=C(c1cccc(F)c1)N1CCC2(CC1)CCN(C(c1ccccc1)c1ccccc1)CC2
active: Potency [7] 3.16 µM

c1ccc2c(Nc3ccncc3)nc(-c3ccc4c(c3)OCO4)nc2c1
active: Potency [1] 3.98 µM

FC(F)(F)c1cc(CN2CC[C@@]3(CCCNC3)C2)cc(C(F)(F)F)c1
inactive: Potency [6] | Potency [7] | Potency [1]

O=S(=O)(c1ccccc1)N1CCC[C@@]2(CCN(Cc3nccs3)C2)C1
active: Potency [7] 2.51 µM | Potency [1] 7.94 µM

CC[C@@]12CCCN3CCc4c(n(c5ccccc45)C(=O)C1)[C@H]32
active: Potency [1] 7.94 µM
inactive: outcome [2] | outcome [3] | Potency [4] | Potency [5] | Potency (AS120) | Potency (CP191) | Potency (CP247) | Potency (CP250) | Potency (CP265) | Potency (Dd2) | Potency (FAB9) | Potency (N140) | Potency (PC15) | Potency (PC49)

Cc1cccc(CNc2cc(-c3cccc(NS(C)(=O)=O)c3)ncn2)c1
inactive: activity change, negative = inhibition [6] 33.9% [at 2.29 µM]

COCC(=O)N1CCC2(CC1)CN(Cc1nccs1)C2
inactive: Potency [6] | Potency [1]

CCCN[C@@H](C)C(=O)Nc1ccccc1C
inactive: outcome [8] | outcome [9] | outcome [2] | outcome [3] | Potency [4] | Potency [5] | Potency (AS120) | Potency (CP191) | Potency (CP247) | Potency (CP250) | Potency (CP265) | Potency (Dd2) | Potency (FAB9) | Potency (N140) | Potency (PC15) | Potency (PC49)

CCCCCN(CCCCC)C(=O)[C@H](CCC(=O)O)NC(=O)c1ccc(Cl)c(Cl)c1
active: Potency [6] 3.98 µM
inactive: outcome [8] | Potency [10] | outcome [9]

O=C(O)CNC(=O)[C@@H](CS)Cc1ccccc1
inactive: outcome [8] | outcome [9]

CN(C)[C@@H]1C(=O)C(C(N)=O)=C(O)[C@]2(O)C(=O)C3=C(O)c4c(O)ccc(Cl)c4[C@H](O)[C@H]3C[C@@H]12
inactive: Potency [6] | outcome [8] | Potency [10] | outcome [9] | outcome [2] | outcome [3] | Potency [4] | Potency [5] | Potency (AS120) | Potency (CP191) | Potency (CP247) | Potency (CP250) | Potency (CP265) | Potency (FAB9) | Potency (N140) | Potency (PC15) | Potency (PC49)
active: Potency (Dd2) 3.16 µM

N[C@@H](CO)C(=O)NNCc1ccc(O)c(O)c1O
inactive: Potency [10] | outcome [9] | outcome [2] | outcome [3] | Potency [5] | Potency (AS120) | Potency (CP191) | Potency (CP247) | Potency (CP250) | Potency (CP265) | Potency (Dd2) | Potency (FAB9) | Potency (N140) | Potency (PC15) | Potency (PC49)

CC(C)(C)NC[C@H](O)c1cc(O)cc(O)c1
inactive: outcome [8] | outcome [9] | outcome [2] | outcome [3] | Potency [4] | Potency (AS120) | Potency (CP191) | Potency (CP247) | Potency (CP250) | Potency (CP265) | Potency (Dd2) | Potency (FAB9) | Potency (N140) | Potency (PC15) | Potency (PC49)

C[C@@H](CCc1ccccc1)NC[C@H](O)c1ccc(O)c(C(N)=O)c1
active: Potency [7] 3.98 µM and 2 µM
inactive: Potency [10] | outcome [9] | outcome [2] | outcome [3] | Potency [4] | Potency [5] | Potency (AS120) | Potency (CP191) | Potency (CP247) | Potency (CP250) | Potency (CP265) | Potency (Dd2) | Potency (FAB9) | Potency (N140) | Potency (PC15) | Potency (PC49)

C[C@@]12CCC(=O)C=C1CC[C@H]1[C@H]3CC[C@](O)(C(=O)CO)[C@]3(C)CC(=O)[C@@H]12
inactive: Potency [6] | Potency [7] | Potency [1]

C[C@@H]1c2cccc(O)c2C(O)=C2C(=O)[C@@]3(O)C(O)=C(C(N)=O)C(=O)[C@@H](N(C)C)[C@@H]3[C@@H](O)[C@@H]21
inactive: outcome [8] | Potency [10] | outcome [9] | outcome [2] | outcome [3] | Potency [4] | Potency [5] | Potency (AS120) | Potency (CP191) | Potency (CP247) | Potency (CP250) | Potency (CP265) | Potency (FAB9) | Potency (N140) | Potency (PC15) | Potency (PC49)
active: Potency (Dd2) 3.98 µM

CO/N=C(\C(=O)N[C@@H]1C(=O)N2C(C(=O)O)=C(COC(C)=O)CS[C@@H]12)c1csc(N)n1
inactive: Potency [1] | outcome [8] | Potency [10] | outcome [2] | outcome [3] | Potency [4] | Potency [5] | Potency (AS120) | Potency (CP191) | Potency (CP247) | Potency (CP250) | Potency (CP265) | Potency (Dd2) | Potency (FAB9) | Potency (N140) | Potency (PC15) | Potency (PC49)

C[C@@]12CCC(=O)C=C1CC[C@@H]1[C@@H]2[C@H](O)C[C@]2(C)[C@@H]1CC[C@]2(O)C(=O)CO
inactive: Potency [6] | Potency [7] | Potency [1]

COc1ccc(-c2nc3cnc(N4CCNCC4)nc3n(C3CC3)c2=O)cc1
active: Potency [6] 7.94 µM

COc1ccc([C@H]2Sc3ccccc3N(CCN(C)C)C(=O)[C@H]2OC(C)=O)cc1
inactive: outcome [8] | outcome [9]
